Source: PubChem (National Center for Advancing Translational Sciences (NCATS))
The list is not random: actives were taken first. Their share in the collection is about 5.2%.
Sfp inh = Sfp phosphopantetheinyl transferase inhibition; Biochemical Sfp PPTase activity, qHTS; AID 1490; Potency, µM, for inactives: largest response in the series, negative = inhibition, most hits filed as inhibitors; Q9F4F7; 310,000 tested, 3.5% active;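 further: the enzyme is Sfp with the accession as filed and its product quenches rhodamine fluorescence; potency means the concentration at half of the fitted maximal effect; 0% = enzyme reaction without inhibitor and -100% = no enzyme wells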
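Step 1, compound plus 15 nM Sfp-PPTase, 15 min, room temperature. Step 2, add rhodamine-CoA (5 uM) and BHQ-2-YbbR (12.5 uM). Step 3, read 525/598 nm fluorescence at 0 and 30 min.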
Tau fluor counter = counter-screen for tau fibril formation inhibitors | 280,000 tested, 0.93% active | Potency, µM (doses to about 57.7 µM), inactives show top-dose activity change, negative = decrease | tau K18 P301L Alexa594 fluorescence, heparin fibrillization; further: potency means the concentration at half of the fitted maximal effect; nearly all actives have a fitted effect of over 55% in size
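Human K18 P301L tau (15 uM unlabeled plus 0.24 uM Alexa 594-labeled, final) in 100 mM sodium acetate pH 7 was mixed with compound and 20 uM heparin and incubated 6 hr at 37 C.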
Coupling enz = counter-screen for Giardia aldolase inhibitors: coupling enzyme system. coupling enzyme system counterscreen, AmpLite Red fluorescence. activity change, negative = inhibition, % at 58.2 µM, hits read low. 290,000 tested, 0.67% active; in the data active means activity change below about -30%
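Compounds tested against the coupling enzymes alone at 57.5 uM final; readout was AmpLite Red fluorescence (525/598 nm) after 20 min at RT.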
Tau fibril ThT = inhibitors of human tau fibril formation, thioflavin T binding; P10636; recombinant tau K18 P301L (four-repeat tau fragment), heparin-induced fibrillization, ThT fluorescence; Potency, µM (series often up to 57.4 µM), for the others: at the highest dose activity, negative = inhibition, hits mostly inhibitors; 270,000 tested, 2.1% active; further: potency means the concentration at half of the fitted maximal effect; nearly all actives have a fitted effect of over 55% in size
Target sequence (P10636 561-689 P618L limits assumed): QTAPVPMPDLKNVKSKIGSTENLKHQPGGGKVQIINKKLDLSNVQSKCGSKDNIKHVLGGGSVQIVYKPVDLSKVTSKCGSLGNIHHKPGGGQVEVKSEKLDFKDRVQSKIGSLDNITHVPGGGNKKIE
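Aggregation was driven by heparin (20 uM final) acting on recombinant tau […] bearing P301L in 100 mM sodium acetate pH 7; fibrils were detected with Thioflavin T.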
Tau FP inhib = inhibitors of human tau fibril formation. Potency, µM (titrated, usually from 57.7 µM), without a hit: at the highest dose activity, negative = inhibition, hits mostly inhibitors. K18 P301L tau heparin fibrillization, Alexa594 FP, 6 h. P10636. 280,000 tested, 0.39% active; further: potency means the concentration at half of the fitted maximal effect; nearly all actives have a fitted effect of over 55% in size
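Steps: dispense K18 P301L tau (15 uM plus 0.24 uM Alexa 594 tracer, final) in pH 7 sodium acetate; add compound; add heparin (20 uM final); incubate 6 hr, 37 C; add ThT (30 uM final); after 1 hr ambient, read FP.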
* = called active by the depositor; ? = inconclusive; nt = no result shown; ! = a repeat was not active; [ ] = dose if it differs, or a comment. Unless noted, the call rests on the fitted dose curve; in most records, active means well fitted curve in the direction sought with a large enough effect; inconclusive means small, poorly fitted or top-dose-only effect, or another doubt; inactive means no such curve, though single readings can be large; an effect the other way counts as inactive or inconclusive. Unless noted, on the % scale 0 is the no-effect control and ±100 the full control effect.

SMILES	Sfp inh	Tau fluor counter	Coupling enz	Tau fibril ThT	Tau FP inhib
COC(=O)N/N=C/c1ccc(-c2cccc(Cl)c2)o1	-24%	-25%	-4	?	0%
Cc1cccc(-c2nc(CS(=O)CC(=O)N3CCc4ccccc4C3)c(C)o2)c1 (stereo not drawn)	40µM*	-10%	-12	?	-13%
CCNc1sc(C(=O)c2cccs2)c(N)c1C#N	45µM*	?	6	28µM*	?
CN(C(=O)c1ccc2c(c1)N(Cc1cccc(Cl)c1)C(=O)c1ccccc1S2(=O)=O)C1CCCCC1	nt	-5%	nt	-3%	-1%
O=C(CCCCn1c(=O)c2ccccc2n(Cc2ccccc2Cl)c1=O)NCc1ccc2c(c1)OCO2	nt	-1%	nt	2%	-1%
CC#CCN1c2ccccc2[C@]23C[C@@H](C(=O)OC)N(C(=O)COCc4ccccc4)C2=NC(C(=O)OC)=C(C(=O)OC)[C@H]13	12%	-4%[11.6 µM]	2	-5%[11.5 µM]	-5%[11.6 µM]
COc1ccc(/C=C/C(=O)c2cc3cccc(OC)c3oc2=O)cc1	?	-22%	-3	7.1µM*	14%
C/C(=N\Nc1ccc([N+](=O)[O-])cc1)c1ccc(N)cc1	?	1%	0	6%	-4%
COCCCn1c(SCC(=O)Nc2ccccc2OC)nc2c(sc3ccccc32)c1=O	nt	-28%	nt	?	0%
COc1ccc(NC(=O)Cn2c(=O)n(-c3ccc(OC)cc3)c(=O)c3sc4ccccc4c32)cc1	nt	-15%	nt	3%	?
CNC(=S)N(CCc1c(C)[nH]c2ccc(C)cc12)Cc1ccco1	-5%	?	0	?	?
COc1cc2oc(-c3ccccc3)cc(=O)c2cc1OC	7%	-18%	0	-15%	-9%
Cn1c(=O)c2sccc2n2c(CCCC(=O)Nc3ccc(Oc4ccc(Cl)cc4)cc3)nnc12	nt	?	nt	2%	4%
CCNC(=O)c1ccc2c(c1)sc1nc(-c3cccc(OC)c3)cn12	nt	-4%	nt	-13%	6%
Cc1ccc(-n2c(-c3ccco3)n[nH]c2=S)cc1	79µM*	-9%	7	-6%	-7%
N#C/C(=N\Nc1ccc(S(=O)(=O)N2CCOCC2)cc1)C(N)=S	45µM*	-17%	-1	?	0%
COc1ncc2nc(C)c(=O)n(CCc3ccccc3)c2n1	19%	nt	4	nt	nt
CC(=O)N1CCN(c2ccc(NCc3ccccc3)cc2)CC1	45µM*	-20%	-3	?	-4%
CC1(C)CC(=O)C(CS(=O)(=O)c2ccccc2)=C(O)C1	50µM*	nt	nt	nt	nt
CN1CCN(CCOCCOc2ccc(Br)cc2Cl)CC1	56µM*	nt	-3	nt	nt
CCC(=O)N1CCN(c2ccc(NC(=O)c3ccc([N+](=O)[O-])o3)cc2)CC1	-1%	-22%	-7	3.2µM*	5%
CCCn1c(CNc2ccccc2O)nc2ccccc21	?	?	-18	28µM*	?
CCCn1c(C)cc(-c2csc(N)n2)c1C	56µM*	?	-4	16µM*	?
COc1ccc(-c2c(C(=O)O)nc3ccccc3c2C(=O)O)cc1	-5%	0%	-34*	-2%	8%
CSc1cccc(Nc2cc(C(=O)NC3CCCCC3)c3ccccc3n2)c1	nt	?	nt	2%	-4%
SMILES	Sfp inh	Tau fluor counter	Coupling enz	Tau fibril ThT	Tau FP inhib
Cc1cc(=O)c2c(O)c3c(O)cc(O)c4c5c(O)cc(O)c6c(O)c7c(=O)cc(C)c8c1c2c(c34)c(c65)c78	50µM*	4.5µM*[quencher]	-10	14µM*	?
CCCCC[C@H](O)/C=C/[C@H]1C=CC(=O)[C@@H]1C/C=C\CCCC(=O)O	56µM*!	-3%	7	-2%	0%
Cc1c2cnn(-c3ccccc3)c(=O)c2c(C)n1CC(=O)NCc1ccccc1	nt	-8%	nt	?	-11%
O=C(Nc1ccccc1)Nc1ccc(S(=O)(=O)N2CCCCC2)cc1	-4%	16µM*[quencher]	0	12%	32µM*
O=C(CCCN1C(=O)/C(=C\c2ccccc2)SC1=S)Nc1ccc(O)cc1	-1%	14µM*[quencher]	2	?	14%
CCc1ccc(NC(=O)N2CC(C)Oc3ccc(C)cc32)cc1 (stereo not drawn)	nt	2.5µM*[quencher]	nt	3%	-4%
c1ccc(Nc2ccnc(Nc3ccccc3)n2)cc1	?	?	-5	-8%	?
O=C1Nc2cc(Cl)cnc2N2CCCC12 (stereo not drawn)	50µM*	?	-9	14µM*	?
COCCCNC1=C(Cl)C(=O)c2ccccc2C1=O	1%	-12%	-21	?	6%
COc1ccc(-n2nnnc2C2CCN(S(=O)(=O)c3ccc(C)cc3)CC2)cc1	nt	?	nt	-6%	-5%
Oc1ccc(/C=N/Nc2ccc(Cl)nn2)c(O)c1O	10µM*	nt	-38*	nt	nt
CC(=O)Nc1ccc(S(=O)(=O)Oc2ccc(C(=S)N3CCC(O)CC3)cc2)cc1	56µM*	-4%	8	2%	-9%
CC(=O)Nc1ccc(-c2csc(NC(=O)C3CC(=O)N(c4ccc5c(c4)OCCO5)C3)n2)cc1 (stereo not drawn)	4%	?	-35*	?	17%
CCOc1ccc2c(c1)-c1c(ssc1=S)C(C)(C)N2C	-23%	13µM*[quencher]	0	14µM*	-2%
CSc1ccc(/C=C2/C(C)=C(CC(=O)O)c3cc(F)ccc32)cc1	-10%	-10%	10	?	?
COc1cc(OC)cc(-c2nc3nc(C)c(CCC(=O)Nc4ccc(Cl)cc4)c(C)n3n2)c1	nt	?	nt	-15%	-12%
O=C(NCCc1c[nH]c2ccccc12)c1cc2sccc2n1Cc1ccccc1	9%	8.9µM*[quencher]	-4	-18%	-7%
O=S(=O)(Nc1cccc2cccnc12)c1ccccc1	4%	nt	-39*!	nt	nt
Cc1cccc(CSc2ccc(-c3ccco3)nn2)c1	?	-7%	0	-15%	-5%
Cc1ccc(S(=O)(=O)N(CC(=O)N2CCc3ccccc3C2)c2ccc(C)c(C)c2)cc1	nt	-3%	nt	-6%	6%
CCOc1cc(C2C(C(=O)OC)=C(C)NC3=C2C(=O)c2ccccc23)cc(Br)c1OCC (stereo not drawn)	nt	4µM*[quencher]	nt	?	?
COc1cccc(N2CCN(C(=O)c3cnn(-c4ccc(C)cc4C)c3C3CCN(C(=O)OC(C)(C)C)CC3)CC2)c1	nt	-11%	nt	?	0%
NC(C(=O)O)C(CC(=O)O)c1ccc(Cl)cc1 (stereo not drawn)	50µM*	0%	nt	5%	3%
CC1CCN(C(=O)C2COc3ccccc3C2)CC1 (stereo not drawn)	nt	12%	nt	13%	4%
Cc1c(N)cc(N)cc1C(=O)O	-20%	-8%	-35*	nt	-10%
CCCCC/C=C/C=C1/C(=O)C=C[C@@H]1C/C=C\CCCC(=O)O	56µM*!	-4%	3	16µM*!	?
CC1CCC2C(=O)N(c3ccc(C(=O)Oc4cccc5cccnc45)cc3)C(=O)C2C1 (stereo not drawn)	10µM*	-29%	-27	?	?
